Screening results deposited in PubChem BioAssay by National Center for Advancing Translational Sciences (NCATS).
An excerpt weighted towards active compounds, which were near 21% of everything screened.
SARS PLP yeast: SARS-CoV PLP inhibition in yeast; S. cerevisiae expressing SARS-CoV PLpro, growth rescue; Potency, µM (doses to about 32.9 µM), for inactives: at the highest dose activity, positive = growth rescue, usual class: activators; hit rate 0.19% among 330,000; AID 485353; note: potency is the fitted concentration of half-maximal effect; 0% is about no effect; nearly all actives have a fitted effect of over 55% in size
Pf growth 48h: P. falciparum growth inhibition at 48 hours (one generation); P. falciparum luciferase growth in erythrocytes, 48 h; Potency, µM (highest dose often 28.7 µM), for inactives: at the top dose activity change, negative = inhibition, most hits filed as inhibitors; AID 504832; hit rate 5.9% among 310,000; active = well fitted inhibition curve with a large enough effect; inconclusive = small, poorly fitted or top-dose-only effect, or another doubt; inactive = no such curve, though single readings can be large or run the other way; note: potency is the fitted concentration of half-maximal effect; % is set by controls: 0 for no effect and ±100 for the full control effect
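First compound was added to culture medium, then infected red cells at 0.1% parasitemia and 2% hematocrit (final). After incubation at 37 C under 5% CO2, luciferase detection reagent was dispensed and light output recorded.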
Pf growth 96h: inhibits malaria parasite growth, 96 h. P. falciparum luciferase reporter growth, 96 h. Potency, µM (doses to about 28.7 µM), without a hit: at the top dose activity change, negative = inhibition, hits mostly inhibitors. hit rate 6.9% among 320,000; active = well fitted inhibition curve with a large enough effect; inconclusive = small, poorly fitted or top-dose-only effect, or another doubt; inactive = no such curve, though single readings can be large or run the other way; note: potency is the fitted concentration of half-maximal effect; % is set by controls: 0 for no effect and ±100 for the full control effect
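Parasite growth measured via integrated firefly luciferase reporter in P. falciparum. Infected erythrocytes at 2% hematocrit, 0.05% parasitemia final were treated 96 hours at 37 C under 5% CO2, and luminescence was read.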
Shiga toxin inh: blocks Shiga toxin action in Vero cells; Vero cells, Shiga toxin protein synthesis inhibition reporter; inhibition, % at 38.7 µM; hit rate 9.2% among 290,000; AID 2315; in the data active = inhibition mostly above about 28%, no sharp cut-off; inactive = mostly below about 43%; note: 0% is about no effect
Cycloheximide cs: counter-screen for Shiga toxin inhibitors: cycloheximide protein synthesis inhibition | hit rate 12% among 300,000 | max response, % | cell reporter, cycloheximide protein synthesis inhibition counterscreen; in the data active = max response mostly above about 13%, no sharp cut-off; inactive = mostly below about 14%; note: read at 38.3 µM for the half of the compounds with a filed dose; 0% is about no effect
NS1 function inh: inhibitors of influenza NS1 protein function; Potency, µM (top dose mostly 46.1 µM), for the others: at the highest dose activity, positive = more growth; hit rate 0.4% among 270,000; AID 2326; note: potency is the fitted concentration of half-maximal effect; actives are rising curves; nearly all actives have a fitted effect of over 50% in size
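OD600 was taken as the measure of yeast growth restored by compound in an NS1-expressing S. cerevisiae strain. Cells had been washed out of glucose medium and diluted 1:100 into galactose -URA medium, pH 6.0.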
Starred values were filed as active, the others as inactive; i = inactive; ? = inconclusive; . = not tested or not shown; + = active, no number; [ ] = dose if it differs, or a comment. Unless noted, calls come from the whole dose curve.

SMILES | SARS PLP yeast | Pf growth 48h | Pf growth 96h | Shiga toxin inh | Cycloheximide cs | NS1 function inh
COc1ccc(/C=C(\C#N)C(=O)OCCNC(=O)c2ccncc2)cc1 | -1% | 10% | 6% | -12 | 1 | -3%
COc1cccc(N(C(=O)c2ccco2)C(C(=O)NC2CCCC2)c2cccnc2)c1 (stereo not given) | 5% | ? | -12% | 13 | 2 | -1%
O=C(CSc1cccs1)NCCc1ccccc1 | -2% | 28% | 45% | + | 42* | 7%
Cc1cc(C)c2nc(NNC(=O)c3ccc(S(=O)(=O)N4CCCCC4)cc3)sc2c1 | ? | ? | 4.7µM* | -10 | 7 | 17%
COc1ccc(S(=O)(=O)N2CCC(C(=O)Oc3cccc(C)c3)CC2)cc1OC | 23% | 80% | 14% | -2 | -4 | 8%
O=C(Nc1ccc2c(c1)CCC2)C1CCCO1 (stereo not given) | -3% | 90% | . | 53* | 39* | -2%
C/C(CC(=O)Nc1c(C)cc(C)cc1C)=N\NC(=O)c1cnccn1 | 14% | 0% | ? | 23 | 50* | -3%
C(=C\c1ccccc1)/C=N/Nc1nc2ccccc2[nH]1 | -14% | ? | 3.3µM* | 89* | 27* | -11%
COc1ccccc1-c1cc(C(=O)Nc2cccnc2Cl)no1 | 2% | 9% | 21% | -10 | -7 | -2%
Cc1nc(N2CCN(Cc3ccccc3)CC2)[nH]c(=O)c1C | 1% | 19% | 2.6µM* | -2 | -3 | -5%
C=CCn1c(O)c(N=NC(=S)Nc2ccc(OC)cc2)c2ccccc21 | 8% | 10µM* | 0% | -15 | -5 | 8%
COc1ccc(C2c3ccc4ccccc4c3Oc3ncn(CCCO)c(=N)c32)cc1 (stereo not given) | -16% | 5.2µM* | ? | 1 | -2 | ?
CCOc1ccc(N(Cc2cc3cc(C)ccc3[nH]c2=O)S(=O)(=O)c2ccccc2)cc1 | 6% | 0% | 18% | 0 | -1 | 12%
O=C(NCc1csc2ccc(Cl)cc12)Nc1ccccc1 | 0% | ? | ? | -5 | -3 | 2%
Cc1occc1-c1nnc(SCC(N)=O)o1 | 0% | 22% | ? | 35 | 14 | -5%
CCc1ccc(C(=O)Nc2nc3ccccc3[nH]2)cc1 | -7% | -60% | -29% | -12 | -10 | -21%
COc1cccc(-c2nnc(-c3ccccc3[N+](=O)[O-])o2)c1 | -1% | 99% | 73% | 93* | 41* | 6%
COc1ccc(CCNC(=O)CN(C)S(=O)(=O)c2ccc(Br)s2)cc1OC | 10% | -5% | 1.9µM* | -22 | 12 | -21%
O=C(NCC1CC1)Nc1cccc(C(F)(F)F)c1 | -4% | -1% | -2% | 17 | 3 | -9%
Cc1ccc2nc(NC(=O)Cn3cc4c(n3)CCCCC4)sc2c1 | 4% | 46% | 10% | 30 | 16* | 14%
CCCCCn1nc(C(=O)N2CCc3ccccc32)c2ccccc2c1=O | -15% | 10µM* | ? | . | . | .
COc1ccc(NC(=O)COC(=O)c2ccc3ccccc3n2)cc1 | -1% | 14% | -7% | . | . | .
Cn1c(SCc2cccc(C#N)c2)nc2ccccc2c1=O | -1% | 10µM* | 69% | -2 | -1 | -28%
O=C1CSC(c2ccccc2)N1CC(O)c1ccc([N+](=O)[O-])cc1 (stereo not given) | -2% | -10% | i | 4 | 6 | .
